# Source: PubChem BioAssay (Tox21)
# Values without a mark were called inactive. Inconclusive results are not listed. Activity calls are given as the source filed them. Unless noted, the call rests on the fitted dose curve; in most records, active means well fitted curve in the direction sought with a large enough effect in the repeat runs; inconclusive means weak or mixed curves; inactive means no such curve, though single readings can be large; an effect the other way counts as inactive or inconclusive.
# Assay: qHTS assay for small molecule disruptors of the mitochondrial membrane potential - cell viability (AID 720634; calls by dose curve;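 further: human HepG2 liver cancer cells; nearly all actives have a fitted effect of over 20% in size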)
# Conditions: HepG2 viability, ATP luminescence (CellTiter-Glo), 1 h; series mostly up to 83.2 µM; activity change, negative = cytotoxicity: at the top concentration
# Method in brief: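 Cytotoxicity was measured by ATP quantitation in HepG2 wells that had first been treated with compound for 1 hr and stained with m-MPI dye; CellTiter-Glo incubation was 30 min at room temperature.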
# On the % scale 0 is the no-effect control and ±100 the full control effect.
SMILES,"activity change, negative = cytotoxicity [%]",Potency
FCOC(C(F)(F)F)C(F)(F)F,3.6,–
CCN(CC)CCOc1ccc2nc(N(C)C)sc2c1,-13.7,–
COc1cc(-c2ccc(-[n+]3nc(-c4ccccc4)nn3-c3ccc([N+](=O)[O-])cc3)c(OC)c2)ccc1-[n+]1nc(-c2ccccc2)nn1-c1ccc([N+](=O)[O-])cc1,-12.2,–
COC(=O)[C@H]1[C@H]2C[C@@H]3c4[nH]c5ccccc5c4CCN3C[C@H]2C[C@@H](OC(=O)c2cc(OC)c(OC)c(OC)c2)[C@@H]1OC,–,inactive

# Assay: qHTS assay for small molecule disruptors of the mitochondrial membrane potential (AID 720635); further: potency means the concentration at half of the fitted maximal effect
# Conditions: HepG2 mitochondrial membrane potential, Mito-MPS dye ratio; series mostly up to 83.2 µM; ratio activity, negative = MMP loss: at the top concentration
# Method in brief: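 HepG2 cells (2,000/well) attached overnight at 37C, then took compound for 1 hr at 37C, 5% CO2. Mito-MPS dye was added for 30 min; fluorescence was read at 490/535 nm (monomers) and 540/590 nm (aggregates).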
SMILES,"ratio activity, negative = MMP loss [%]",Potency
CCCCCC(O)/C=C/C=O (stereo not drawn),-3.52,–
O=C(Cn1c(=O)sc2ccc(Cl)cc21)N1CCN(CCO)CC1,-4.06,–
CCCCCCOc1ccc(C(=N)N(CCCC)CCCC)c2ccccc12,–,8.41 µM (active)
OC[C@H]1OC([S-])[C@H](O)[C@@H](O)[C@@H]1O.[Au+] (stereo partly drawn),11.5,–
C=C1CC[C@H](O)CC1=C/C=C1\CCC[C@]2(C)[C@@H]([C@H](C)CCCC(C)(C)O)CC[C@@H]12,–,5.31 µM (active)
O=C(COc1ccc(Cl)cc1)OCCNC12CC3CC(CC(C3)C1)C2,12.1,–
CCN(CC)c1ccc(C(=C2C=CC(=[N+](CC)CC)C=C2)c2ccccc2)cc1,–,0.266 µM (active)
CC(CCc1ccc(O)cc1)NCC(O)c1ccc(O)cc1 (stereo not drawn),18.7,–
CC(=O)Nc1c(I)c(C(=O)O)c(I)c(N(C)C(C)=O)c1I,-9.53,–
C[C@]12C=CC(=O)N[C@@H]1CC[C@@H]1[C@@H]2CC[C@]2(C)[C@@H](C(=O)Nc3cc(C(F)(F)F)ccc3C(F)(F)F)CC[C@@H]12,–,0.944 µM (active)
C[C@H](O)[C@H](O)[C@H]1CNc2nc(N)[nH]c(=O)c2N1,-29,–
CC(O)[C@H]1CC[C@H]2[C@@H]3CC[C@@H]4C[C@@H](O)CC[C@]4(C)[C@H]3CC[C@]12C (stereo partly drawn),-15.9,–
CCCCc1cc2c(=O)c(C(=O)OC)c[nH]c2cc1OCc1ccccc1,5.62,–
C=C[C@]1(C)C[C@@H](OC(=O)CSCCN(CC)CC)[C@]2(C)[C@H](C)CC[C@]3(CCC(=O)[C@H]32)[C@@H](C)[C@@H]1O,7.28,–
CCCCC[C@H](O)/C=C/[C@@H]1[C@H]2C/C(=C/CCCC(=O)O)O[C@H]2C[C@H]1O,16.5,–
CCOC(=O)[C@@H](N)CS,21.3,–
CCOC(=O)c1c[nH]c2cc(OCC(C)C)c(OCC(C)C)cc2c1=O,-5.45,–
CN(CCO)CC(O)Cn1cnc2c1c(=O)n(C)c(=O)n2C (stereo not drawn) (tested in a mixture with another compound),-2.7,–
FCOC(C(F)(F)F)C(F)(F)F,-12,–
COC(=O)[C@H]1[C@H]2C[C@@H]3c4[nH]c5ccccc5c4CCN3C[C@H]2C[C@@H](OC(=O)c2cc(OC)c(OC)c(OC)c2)[C@@H]1OC,–,3.35 µM (active)

# Assay: qHTS assay to test for compound auto fluorescence at 590 nm (red) in HepG2 cells (AID 720674)
# Conditions: HepG2 autofluorescence, red 540/590 nm, 1 h; series mostly up to 46 µM; fluorescence, relative to Rose Bengal: at the top concentration
# Method in brief: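 Rose Bengal sodium served as the red fluorophore standard. HepG2 monolayers (overnight attachment, MEM with 10% FBS) were exposed to test compounds for 1 hr at 37 C and read at Ex 540/Em 590 nm.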
SMILES,"fluorescence, relative to Rose Bengal",Potency
CCCCCC(O)/C=C/C=O (stereo not drawn),-0.0424%,–
O=C(Cn1c(=O)sc2ccc(Cl)cc21)N1CCN(CCO)CC1,0.23%,–
COc1ccc2c(c1)OC(C)(C)C(c1ccccc1)C2c1ccc(OCCN2CCCC2)cc1 (stereo not drawn),0.598%,–
CCCCCCOc1ccc(C(=N)N(CCCC)CCCC)c2ccccc12,0.222%,–
C[C@H](N)C(=O)N[C@@H](C)P(=O)(O)O,0.2%,–
OC[C@H]1OC([S-])[C@H](O)[C@@H](O)[C@@H]1O.[Au+] (stereo partly drawn),0.658%,–
CC[C@@H](C(=O)[C@@H](C)[C@@H](O)[C@H](C)[C@@H]1O[C@@H]([C@@H](CC)C(=O)O)CC[C@@H]1C)[C@H]1O[C@]2(C=C[C@@H](O)[C@]3(CC[C@@](C)([C@H]4CC[C@](O)(CC)[C@H](C)O4)O3)O2)[C@H](C)C[C@@H]1C,-0.0857%,–
C=C1CC[C@H](O)CC1=C/C=C1\CCC[C@]2(C)[C@@H]([C@H](C)CCCC(C)(C)O)CC[C@@H]12,0.455%,–
O=C(COc1ccc(Cl)cc1)OCCNC12CC3CC(CC(C3)C1)C2,0.487%,–
CCOC(=O)Oc1c(OC)cc(C(=O)O[C@@H]2C[C@@H]3CN4CCc5c([nH]c6cc(OC)ccc56)[C@H]4C[C@@H]3[C@H](C(=O)OC)[C@H]2OC)cc1OC,0.385% [at 18.6 µM],–
Nc1nc2[nH]cc(CCc3ccc(C(=O)N[C@@H](CCC(=O)O)C(=O)O)cc3)c2c(=O)[nH]1,-0.658%,–
CC(CC(c1ccccc1)c1ccccc1)NC(C)(C)C (stereo not drawn),-0.0863%,–
NC[C@@H]1O[C@H](O[C@H]2[C@@H](O)[C@H](O[C@@H]3[C@@H](O)[C@H](N)C[C@H](N)[C@H]3O[C@H]3O[C@H](CN)[C@@H](O)[C@H](O)[C@H]3N)O[C@@H]2CO)[C@H](N)[C@@H](O)[C@@H]1O,0.142%,–
OC1OC[C@@H](O)[C@H](O)[C@@H]1O (stereo partly drawn),0.002%,–
CCN(CC)c1ccc(C(=C2C=CC(=[N+](CC)CC)C=C2)c2ccccc2)cc1,0.175%,–
CC(CCc1ccc(O)cc1)NCC(O)c1ccc(O)cc1 (stereo not drawn),-0.199%,–
CC(=O)Nc1c(I)c(C(=O)O)c(I)c(N(C)C(C)=O)c1I,0.0952%,–
C[C@]12C=CC(=O)N[C@@H]1CC[C@@H]1[C@@H]2CC[C@]2(C)[C@@H](C(=O)Nc3cc(C(F)(F)F)ccc3C(F)(F)F)CC[C@@H]12,0.0188%,–
CCC(Oc1ccccc1)C(=O)N[C@@H]1C(=O)N2[C@@H]1SC(C)(C)[C@@H]2C(=O)O (stereo partly drawn),-0.411%,–
COc1c(O[C@@H]2O[C@H](CO)[C@@H](O)[C@H](O)[C@H]2O)cc2c(c1OC)-c1ccc(SC)c(=O)cc1[C@@H](NC(C)=O)CC2,0.0605% [at 18.6 µM],–

SMILES,"fluorescence, relative to Rose Bengal",Potency
CC[C@@H]1/C=C(\C)C[C@H](C)C[C@H](OC)[C@H]2O[C@@](O)(C(=O)C(=O)N3CCCC[C@H]3C(=O)O[C@H](/C(C)=C/[C@@H]3CC[C@@H](Cl)[C@H](OC)C3)[C@H](C)[C@@H](O)CC1=O)[C@H](C)C[C@@H]2OC,-0.243%,–
C[C@H](O)[C@H](O)[C@H]1CNc2nc(N)[nH]c(=O)c2N1,-0.15%,–
COc1ccc(C[C@H](N)C(=O)N[C@H]2[C@@H](O)[C@H](n3cnc4c(N(C)C)ncnc43)O[C@@H]2CO)cc1,0.304%,–
O=C(NNCNNC(=O)c1ccncc1)c1ccncc1,-0.206%,–
CC(O)[C@H]1CC[C@H]2[C@@H]3CC[C@@H]4C[C@@H](O)CC[C@]4(C)[C@H]3CC[C@]12C (stereo partly drawn),0.787%,–
CCCCc1cc2c(=O)c(C(=O)OC)c[nH]c2cc1OCc1ccccc1,0.0169%,–
C=C[C@]1(C)C[C@@H](OC(=O)CSCCN(CC)CC)[C@]2(C)[C@H](C)CC[C@]3(CCC(=O)[C@H]32)[C@@H](C)[C@@H]1O,0.0819%,–
CCCCCCCCCCCCCCCCCC(=O)OCC(C)O (stereo not drawn),0.0121%,–
CCCCC[C@H](O)/C=C/[C@@H]1[C@H]2C/C(=C/CCCC(=O)O)O[C@H]2C[C@H]1O,0.0438%,–
CCOC(=O)[C@@H](N)CS,0.966%,–
CC1(C)S[C@@H]2[C@H](NC(=O)C(N)c3ccccc3)C(=O)N2[C@H]1C(=O)OC1OC(=O)c2ccccc21 (stereo partly drawn),0.479% [at 18.6 µM],–
CN1CCc2c(c3ccccc3n2Cc2ccccc2)C1,-0.122% [at 18.6 µM],–
CN(C)CCOc1ccccc1Cc1ccccc1 (tested in a mixture with another compound),0.029%,–
CCOC(=O)c1c[nH]c2cc(OCC(C)C)c(OCC(C)C)cc2c1=O,0.352%,–
CN(CCO)CC(O)Cn1cnc2c1c(=O)n(C)c(=O)n2C (stereo not drawn) (tested in a mixture with another compound),0.0682%,–
FCOC(C(F)(F)F)C(F)(F)F,0.183%,–
CCN(CC)CCOc1ccc2nc(N(C)C)sc2c1,0.399%,–
COc1cc(-c2ccc(-[n+]3nc(-c4ccccc4)nn3-c3ccc([N+](=O)[O-])cc3)c(OC)c2)ccc1-[n+]1nc(-c2ccccc2)nn1-c1ccc([N+](=O)[O-])cc1,-0.42%,–
COC(=O)[C@H]1[C@H]2C[C@@H]3c4[nH]c5ccccc5c4CCN3C[C@H]2C[C@@H](OC(=O)c2cc(OC)c(OC)c(OC)c2)[C@@H]1OC,–,inactive
